Compound activity deposited in PubChem by National Center for Advancing Translational Sciences (NCATS).
ALOX12 inh: Primary qHTS assay for inhibitors of human arachidonate 12S-lipoxygenase (ALOX12): Round 2. Polyunsaturated fatty acid lipoxygenase ALOX12 (Homo sapiens), P18054. purified 12hLO, xylenol orange hydroperoxide absorbance. Potency, µM (highest dose often 108 µM), without a hit: at the highest dose activity change, negative = inhibition, most hits filed as inhibitors. actives 1.1% (n = 580,000). AID 1671190, 2021; also: % is scaled to controls: 0 for no effect and ±100 for the full control effect
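Purified human 12hLO at 150 nM in 25 mM Hepes, 0.01% Triton X-100, pH 7.0, preincubated 15 min at room temperature with compound. Reaction started with 40 uM arachidonic acid, 30 min at room temperature. Hydroperoxide measured by Fe-xylenol orange, 573/405 nm absorbance ratio.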
Glioma ERSR ind: qHTS for Inducers of the Endoplasmic Reticulum Stress Response (ERSR) in Human Glioma: qHTS. U87-MG GRP78 promoter luciferase reporter, 16 h. Potency, µM, for the others: top-dose activation, actives largely listed as activators. actives 0.02% (n = 420,000). AID 602332, 2012; also: series mostly up to about 76 µM; % of control where 0% means no effect; nearly all actives have a fitted effect of over 35% in size
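Stably transfected U87-MG glioma cells carrying a GRP78-based luciferase sensor; 16 h compound incubation. Luminescence end-point read 10 min after Bright-Glo addition at room temperature.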
GLP1R ag: qHTS of GLP-1 Receptor Agonists | Glucagon-like peptide 1 receptor (Homo sapiens), P43220 | HEK293 GLP-1R CRE-luciferase, luminescence, 4-6 h; cells express a hypersensitive GLP-1R form | Potency, µM (series often up to 45.6 µM), without a hit: top-dose activation, hits mostly activators | actives 0.007% (n = 380,000) | AID 624172, 2012; also: % of control where 0% means no effect
Target sequence (P43220 whole entry, looked up): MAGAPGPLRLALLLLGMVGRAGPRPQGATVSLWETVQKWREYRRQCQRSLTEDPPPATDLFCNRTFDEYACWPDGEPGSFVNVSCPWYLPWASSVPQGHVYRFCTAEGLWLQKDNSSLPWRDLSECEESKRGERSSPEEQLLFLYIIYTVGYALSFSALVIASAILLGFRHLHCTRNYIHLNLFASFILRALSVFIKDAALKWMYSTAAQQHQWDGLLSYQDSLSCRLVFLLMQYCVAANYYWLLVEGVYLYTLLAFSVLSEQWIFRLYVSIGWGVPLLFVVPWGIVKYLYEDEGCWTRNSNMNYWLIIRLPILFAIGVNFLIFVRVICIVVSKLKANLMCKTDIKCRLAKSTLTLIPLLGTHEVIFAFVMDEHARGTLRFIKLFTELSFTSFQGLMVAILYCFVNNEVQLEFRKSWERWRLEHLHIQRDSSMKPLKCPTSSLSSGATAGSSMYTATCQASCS
GLP-1R inv ag: qHTS of GLP-1 Receptor Inverse Agonists (Inhibition Mode); actives 1.6% (n = 410,000); Glucagon-like peptide 1 receptor (Homo sapiens), P43220; Potency, µM (top dose mostly 38.3 µM), without a hit: at the top dose activity change, negative = inhibition, most hits filed as inhibitors; HEK293 GLP-1R CRE-luciferase, luminescence, 24 h; GLP-1R form is constitutively active; also: % is scaled to controls: 0 for no effect and ±100 for the full control effect; nearly all actives have a fitted effect of over 55% in size
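Assay principle: reduced luminescence from a cAMP-responsive reporter in HEK293 cells co-expressing a constitutively active GLP-1R. Conditions: 24 hr compound incubation, 37 deg C, 5% CO2.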
GLS inh: qHTS for Inhibitors of Glutaminase (GLS). GLS enzymatic activity, qHTS titration. Potency, µM (titrated, usually from 45.5 µM), for inactives: top-dose activity change, negative = inhibition, hits mostly inhibitors. actives 0.21% (n = 410,000). AID 624170, 2012; also: % is scaled to controls: 0 for no effect and ±100 for the full control effect
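Compounds were pin-transferred onto hKGA, after which L-glutamine (1 mM solution) and a detection mix of glutamate oxidase, HRP and Amplex Red were added. Initial and 30 min RT fluorescence reads were collected.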
PTHR1 ag: qHTS for PTHR1 Agonists: Primary Screen | Potency, µM (highest dose often 115 µM), for the others: at the top dose activation, hits mostly activators | Parathyroid hormone/parathyroid hormone-related peptide receptor (Homo sapiens), Q03431 | actives 0.075% (n = 410,000) | AID 743266, 2014 | HEK293 GP2 PTHR1 cells, GloSensor cAMP luminescence, 1 h; also: nearly all actives have a fitted effect of over 55% in size
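HEK-293-derived GP2 cells expressing PTHR1 and a GloSensor cAMP reporter, 3,000/well, plated overnight, given luciferin plus IBMX (each 0.5 mM as added) for 1 h at 37 °C, then compound for 1 h at 37 °C. Luminescence was read after 15 min at room temperature.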
* marks the source's active call; other numbers are inactive results; [ ] = another dose, or the depositor's remark. This is a sample that favours compounds with a hit; in the whole collection about 2.3% have one here. Calls follow the shape of the dose curve; as a rule, active = well fitted curve in the direction sought with a large enough effect; inconclusive = small, poorly fitted or top-dose-only effect, or another doubt; inactive = no such curve, though single readings can be large; an effect the other way counts as inactive or inconclusive. Potency is read from the fitted curve at half-maximal effect.

COc1cccc(-c2nn(-c3ccccc3)cc2C(=O)Nc2nccs2)c1 was read as ALOX12 inh 5.0%, Glioma ERSR ind 2.2%, GLP1R ag -9.6%, GLP-1R inv ag 7.08µM*, GLS inh -11.3% and PTHR1 ag -3.5%.
O=C(CN(CC(=O)Nc1ccc(Br)cc1)CC(=O)Nc1ccc(Br)cc1)Nc1ccc(Br)cc1 was read as ALOX12 inh 11.2µM*.
`CN(CCC#N)C(=O)COC(=O)c1c2c(nc3ccccc13)/C(=C\c1ccco1)CC2` gave ALOX12 inh -28.1%, Glioma ERSR ind 3.5%, GLP1R ag 11.5%, GLP-1R inv ag -27.7%, GLS inh 11.2µM* and PTHR1 ag -9.0%.
`CCOCCCNC(=O)C1CCCCC1` gave ALOX12 inh 6.7%.
`CCOc1ccc(N(CC(=O)Nc2ccc(C(N)=O)cc2)S(=O)(=O)c2ccccc2)cc1` gave ALOX12 inh 11.7%.
`CCOC(=O)C1=C(CN(CCOC)Cc2ccco2)NC(=O)NC1c1cccs1` (configuration not stated) gave ALOX12 inh -16.6%.
For Cc1ccc(-c2cc(C(=O)OC(C)C(=O)NC(=O)NC3CCCC3)c3ccccc3n2)o1 (configuration not stated) the results were ALOX12 inh 3.98µM*.
O=C(/C=C/c1cccs1)Oc1ccc2oc3ccccc3c2c1 was read as ALOX12 inh -4.2%.
Screening CCc1ccc2nc(N(CCN(C)C)C(=O)c3ccc4ccccc4c3)sc2c1 returned Glioma ERSR ind 0.7%, GLP1R ag -0.9%, GLP-1R inv ag 12.6µM*, GLS inh 3.4% and PTHR1 ag inactive.
Screening CCOC(=O)c1cnc(SCc2cccc(C)c2)nc1N returned ALOX12 inh 40.0%, Glioma ERSR ind 4.9%, GLP1R ag inconclusive, GLP-1R inv ag 10µM*, GLS inh -18.3% and PTHR1 ag -1.6%[57.5 µM].
CCN(Cc1cc(=O)oc2cc(C)ccc12)c1ccccc1 was read as ALOX12 inh 0.0%, Glioma ERSR ind -1.9%, GLP1R ag 7.1%, GLP-1R inv ag 10µM*, GLS inh 8.7% and PTHR1 ag -23.5%.
CC(=O)NCc1ccc(-c2csc(Nc3cccc(C(F)(F)F)c3)n2)o1 was read as ALOX12 inh 10µM*.
Screening FC(F)c1nc2nc(Cl)c(Cl)nc2[nH]1 returned ALOX12 inh -8.0%, Glioma ERSR ind -1.6%, GLP1R ag 10.3%, GLP-1R inv ag 14.1µM*, GLS inh 1.3% and PTHR1 ag -39.5%.
CC(Sc1nc2cc(S(=O)(=O)N3CCCCC3)ccc2o1)C(=O)Nc1ccccc1 (configuration not stated) was read as ALOX12 inh -1.7%.
For O=C(Oc1cccc2cccnc12)c1ccc(Br)o1 the results were ALOX12 inh 0.0%, Glioma ERSR ind -4.2%, GLP1R ag 5.4%, GLP-1R inv ag -12.5%, GLS inh 2.0% and PTHR1 ag inactive.
Screening C=CCn1cc2c3c(cccc31)[C@H](CC(C)C)N[C@H](C(=O)N1CCN(C)CC1)C2 returned ALOX12 inh 94.0%[176 µM].
Fc1ccccc1NC(=S)NCCc1ccccc1 was read as ALOX12 inh 0.0%, Glioma ERSR ind -4.0%, GLP1R ag 5.5%, GLP-1R inv ag inconclusive, GLS inh inconclusive and PTHR1 ag -16.0%.
For C/C(=N\NC(=O)c1cccc2ccccc12)c1ccc(Cl)s1 the results were ALOX12 inh -35.3%.
Screening Cc1ccc(N2C(=O)[C@@H]3[C@H](C2=O)[C@H]2C=CC=NN2[C@@H]3C(=O)Nc2ccc(Cl)cc2)cc1 returned ALOX12 inh 10µM*, Glioma ERSR ind -3.0%, GLP1R ag -27.1%, GLP-1R inv ag 0.8%, GLS inh -9.0% and PTHR1 ag -3.4%.
`Cn1cc(CNCC2(COc3ccc(C(F)(F)F)cn3)C[C@@H](O)[C@@H](O)C2)cn1` (some centres not stated) gave ALOX12 inh 17.8µM*.
For O=C(Nc1ccccc1N1CCCCC1)c1ccco1 the results were ALOX12 inh -5.9%, Glioma ERSR ind -2.0%, GLP1R ag -0.2%, GLP-1R inv ag 11.2µM*, GLS inh 16.0% and PTHR1 ag -54.2%[57.5 µM].
`CCN(CC(=O)Nc1ccc(OC)cc1)C(=O)c1ccc2c(c1)NC(=O)CS2` gave ALOX12 inh 8.91µM*, Glioma ERSR ind -2.5%, GLP1R ag -0.4%, GLP-1R inv ag -6.1%, GLS inh 1.3% and PTHR1 ag -6.3%.
For CSc1cccc(NC(=O)Cn2c(N3CCC(C)CC3)nc(C)cc2=O)c1 the results were ALOX12 inh 24.7%.
For CCN(CC)CC(=O)Nc1sc(C)cc1C(=O)c1ccccc1 the results were ALOX12 inh 27.3%, Glioma ERSR ind -4.8%, GLP1R ag 29.5%, GLP-1R inv ag inconclusive, GLS inh -6.4% and PTHR1 ag -20.3%.
Screening CCCCCn1c(=O)c2ccccc2n2c(=S)[nH]nc12 returned ALOX12 inh 44.7µM*, Glioma ERSR ind 0.4%, GLP1R ag -5.4%, GLP-1R inv ag 1.0%, GLS inh -1.7% and PTHR1 ag inactive.
